Screens (PubChem)
POLB inh = inhibitors of human DNA polymerase beta. P06746. Pol beta primer extension/strand displacement, fluorescence kinetic. Potency, µM (titrated, usually from 114 µM), hits mostly inhibitors. 340,000 compounds, 1.3% hits. AID 485314
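Pol beta (10 nM) was preincubated with compound for 15 min at room temperature. The reaction was then started with 50 nM substrate and read immediately and after a further 10 min at room temperature.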
POLI inh = inhibitors of human DNA polymerase iota | Q9UNA4 | Pol iota fluorescent replication assay, 10 min | Potency, µM (series often up to 115 µM), usual class: inhibitors | 390,000 compounds, 1% hits
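Fluorescent replication assay read twice, at 0 min and 10 min after adding 50 nM (final) substrate. Enzyme (10 nM) and compounds were first incubated 15 min at room temperature; enzyme-free buffer wells were negative controls.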
Pol kappa inh = DNA polymerase kappa (human) inhibition; Potency, µM (highest dose often 107 µM), usual class: inhibitors; purified Pol kappa, fluorescent DNA synthesis assay, 10 min; 400,000 compounds, 0.53% hits
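10 nM Pol kappa was preincubated with compounds for 15 min at room temperature. Reaction started with 50 nM (final) substrate. Fluorescence read kinetically at 0 and 10 min.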
WRN helicase inh = inhibitors of human WRN helicase | Potency, µM (highest dose often 114 µM), usual class: inhibitors | 360,000 compounds, 0.46% hits | WRN helicase unwinding, fluorescent forked duplex, kinetic | AID 651768; further: nearly all actives have a fitted effect of over 55% in size
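WRN at 20 nM final was preincubated with compound for 15 min at room temperature; reaction started with 100 nM forked duplex oligonucleotide carrying fluorophore and quencher plus 2 mM ATP (final). Unwinding followed kinetically by red fluorescence (ex 525/em 598 nm).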
POLH inh = inhibitors of human DNA polymerase eta; Q9Y253; recombinant Pol eta, fluorescent DNA replication assay; Potency, µM (doses to about 114 µM), usual class: inhibitors; 390,000 compounds, 1.2% hits
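Fluorescent replication assay: 50 nM final substrate added after a 15 min room-temperature compound preincubation with 10 nM enzyme. Signal taken at 0 min and again at 10 min.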
FEN1 inh = human FEN1 inhibition; P39748; 390,000 compounds, 0.35% hits; Potency, µM (titrated, usually from 114 µM), most hits filed as inhibitors; Recombinant FEN1 flap cleavage, fluorescence, 15 min; further: nearly all actives have a fitted effect of over 65% in size
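Concentration–response screening of FEN1 (10 nM): 15 min compound preincubation at room temperature, reaction started with 50 nM substrate and read at 0 and 15 min. Corrected, normalized data were fitted by a four-parameter Hill equation.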
Hits are given with their value; . = inactive; ? = inconclusive; / = not tested or not shown; ! = repeats disagree; [ ] = another dose, or the depositor's remark. In the library only some 2.4% were active in any assay of this set; here they are far more common. The call rests on the fitted dose curve; in most records, active means well fitted curve in the direction sought with a large enough effect; inconclusive means small, poorly fitted or top-dose-only effect, or another doubt; inactive means no such curve, though single readings can be large; an effect the other way counts as inactive or inconclusive.

SMILES	POLB inh	POLI inh	Pol kappa inh	WRN helicase inh	POLH inh	FEN1 inh
CC(=O)Nc1ccc(S(=O)(=O)/N=C2/NC(=O)/C(=C\c3ccco3)S2)cc1	10µM	?	?	.[11.6 µM]	20µM	.
S=c1[nH]nc(COc2ccccc2)n1/N=C/C=C/c1ccco1	20µM	?	?	.	28.2µM	.
NC(N)=N/N=C/c1ccc(OCc2ccccc2)c(OCc2ccccc2)c1	79µM	.	.	.	.	?
Cc1ccnc2c1ccc1c(C)ccnc12	/	.	.	.	.	25µM
CN(C)c1ccc(CNc2nc3cc(-c4ccc(F)cc4)sc3c(=O)n2C)cc1	/	/	/	.	/	/
Cc1c(C(=O)N2CCN(c3ccccc3)CC2)sc2nc3n(c(=O)c12)CCC3	?	.	.	.	.	.
COC(=O)c1[nH]c(=O)c2ccccc2c1O	.	22µM	.	.	.	.
COCCN(CCOC)C(=O)c1cc2c(=O)n3ccccc3nc2n1C	10µM	?	.	/	.	.
O=C1c2ccccc2C(=O)c2c(NCc3cccnc3)cccc21	.	.	.	.	.	.
O=C(O)C1C2C=CC(C2)C1C(=O)NCCc1ccncc1 (configuration not stated)	50µM	.	.	.	?	.
Cc1ccc(C(=O)CSc2nccn2-c2ccccc2)cc1	56µM	.	.	.	.	.
NC(=O)c1c(NC(=O)CN2C(=O)NC(Cc3ccccc3)C2=O)sc2c1CCC2 (configuration not stated)	?	45µM	?	.	?	.
O=C(c1csnn1)N1CCC2(CC1)CN(c1ccccn1)C2	/	/	.	/	/	/
CCOc1ccc(NS(=O)(=O)c2ccc3[nH]cc(C(=O)NCc4ccccc4)c(=O)c3c2)cc1	11µM	89µM	.	/	?	.
CCN(CC)c1ccc(/C=C/C(=O)c2ccc(Br)cc2)cc1	?	?	.	22µM	?	?
Cc1cc(C(=O)CSc2nnc3ccccn23)c(C)n1-c1ccccc1	.	.	.	.	.	.
O=C1/C(=C/c2ccc(Br)cc2)Oc2cc(O)ccc21	14µM	.	.	.	.	.
CCc1cccc(C)c1NC(=O)Nc1csc2c1CCCC2	.	.	.	/	.	.
Nc1nc(=S)[nH]c(N)c1N	/	.	.	/	/	.
CC(C)CNc1ncnc2c1ncn2[C@H]1CN(CCN2CCOCC2)C[C@@H](CO)O1	/	/	/	.	/	/
COc1ccc(C2=C(C)C(=O)N(Cc3ccc(C(=O)Nc4ccc(F)cc4C)cc3)S2(=O)=O)cc1	.	.	.	/	/	.
CC(O)(c1cccnc1)c1nc(-c2ccc3ccccc3c2)cs1 (configuration not stated)	/	/	/	.	/	/
Cc1cc(-c2ccccc2C(=O)O)on1	.	.	.	.	.	.
O=C1/C(=C/c2cccnc2)CCC/C1=C\c1cccnc1	.	45µM	.	.[11.6 µM]	22µM	.
c1cc2ccc3ccc(CN4CCOCC4)c4ccc(c1)c2c34	.	.	.	.	.	.
SMILES	POLB inh	POLI inh	Pol kappa inh	WRN helicase inh	POLH inh	FEN1 inh
Cc1ccccc1-n1sc2cc(F)ccc2c1=O	.	.	.	14µM	.	79µM
CC(C)NC(=O)CCn1c(SCc2c(F)cccc2Cl)nc2c(sc3ccccc32)c1=O	.	.	.	/	.	.
COC(=O)c1sc2cccc(F)c2c1S(=O)(=O)NCc1ccccc1Cl	.	.	.	/	.	.
O=C1C=C(O)c2cccc3cccc1c23	.	.	.	.	.	2µM
CCOc1ccc2nc(SCC(=O)c3ccc(O)cc3O)sc2c1	35.5µM	?	?	.	?	.
Cc1c(C(=O)NC(C)C)oc2c1-c1[nH]ncc1CC2	.	25µM	.	.	.	.
CC(=O)c1c(C)oc2ccc(NS(=O)(=O)c3ccc(C)cc3)cc12	.	.	.	.	.	.
Cc1cc(/C=C/c2ccnc3ccccc23)ccc1N	/	?	?	/	/	.
